Assay outcomes from PubChem.
Sampled rows, rich in hits. Any-hit rate of the full collection: about 0.33%.
FXIIa inh: human FXIIa protease inhibitors, primary screen, biochemical, single well; purified human FXIIa, AMC substrate fluorescence, 2 h; 0.2% of 33,000 active; AID 701, 2007; inhibition, % at 10 µM; in the data active = inhibition above about 30%;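 note: 0% = enzyme with vehicle only and 100% = no enzyme blank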
Target sequence (P00748 20-372 limits assumed): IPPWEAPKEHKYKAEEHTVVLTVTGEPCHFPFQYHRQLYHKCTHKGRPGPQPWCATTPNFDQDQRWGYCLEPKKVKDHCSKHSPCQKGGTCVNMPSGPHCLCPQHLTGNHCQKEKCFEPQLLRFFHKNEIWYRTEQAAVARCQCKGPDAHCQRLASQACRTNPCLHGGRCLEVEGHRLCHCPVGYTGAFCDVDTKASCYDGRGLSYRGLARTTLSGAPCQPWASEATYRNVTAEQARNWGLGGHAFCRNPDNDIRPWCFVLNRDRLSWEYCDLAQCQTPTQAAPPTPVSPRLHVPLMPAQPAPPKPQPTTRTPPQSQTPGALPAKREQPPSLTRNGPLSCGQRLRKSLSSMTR
Target sequence (P00748 373-615 limits assumed): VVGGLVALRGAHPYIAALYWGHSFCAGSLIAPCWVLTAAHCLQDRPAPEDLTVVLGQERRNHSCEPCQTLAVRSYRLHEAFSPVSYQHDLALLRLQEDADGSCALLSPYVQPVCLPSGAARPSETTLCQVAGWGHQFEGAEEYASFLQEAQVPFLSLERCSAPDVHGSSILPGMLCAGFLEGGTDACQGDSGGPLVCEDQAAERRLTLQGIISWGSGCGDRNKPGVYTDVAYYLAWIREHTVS
FXIa inh: human FXIa protease inhibitors, primary screen, biochemical, single compound per well. Coagulation factor XI (Homo sapiens), P03951. purified human FXIa, fluorogenic AMC substrate cleavage. inhibition, % at 10 µM. 0.3% of 33,000 active. AID 687, 2007;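 active = inhibition above 40% in the primary screen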;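 note: 0% = enzyme without compound and 100% = blank wells lacking enzyme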
* hit, by the source's call.

SMILES	FXIIa inh	FXIa inh
S=C1NCCN1	3	2
CN(C)CCc1nc2ccccc2c(=O)n1-c1ccccc1	6	-2
CCN1CCN(CC(=O)c2c(C)n(Cc3ccccc3)c3ccc(OC)cc23)CC1	8	-6
CCOC(=O)c1c(C)n(Cc2ccccc2)c2ccc(OCC(O)Cn3nc(C)cc3C)cc12 (stereo not drawn)	-15	101*
CC12CN3CN(C1)CC(c1ccccc1)(C3)C2=O	-14	4
CCCc1nc2ccccc2c(=O)n1-c1ccc(OC)cc1	1	42*
